Measurements reported in PubChem BioAssay (Tox21).
Where “and” joins values, the source holds several entries; their conditions need not be identical. Equal entries are not always repeated. Results filed as inconclusive are left out. Entries that show only a call come without a potency. A structure can be active in one record and inactive in another. Calls of active or inactive are those of the source. Unless noted, calls come from the whole dose curve; as a rule, active = well fitted curve in the direction sought with a large enough effect in the repeat runs; inconclusive = weak or mixed curves; inactive = no such curve, though single readings can be large; an effect the other way counts as inactive or inconclusive.

Key:
[1] = target: Retinoic acid receptor RXR-alpha (Homo sapiens) (UniProt P19793); assay: qHTS assay to identify small molecule agonists of the RXR signaling pathway (AID 1159527; calls by dose curve; note: nearly all actives have a fitted effect of over 35% in size; note: potency is the fitted concentration of half-maximal effect); settings: HEK293T RXRa-UAS-bla, beta-lactamase ratio, 16 h; series mostly up to 76.8 µM
Retinoic acid receptor RXR-alpha (Homo sapiens), sequence (P19793 whole entry, looked up): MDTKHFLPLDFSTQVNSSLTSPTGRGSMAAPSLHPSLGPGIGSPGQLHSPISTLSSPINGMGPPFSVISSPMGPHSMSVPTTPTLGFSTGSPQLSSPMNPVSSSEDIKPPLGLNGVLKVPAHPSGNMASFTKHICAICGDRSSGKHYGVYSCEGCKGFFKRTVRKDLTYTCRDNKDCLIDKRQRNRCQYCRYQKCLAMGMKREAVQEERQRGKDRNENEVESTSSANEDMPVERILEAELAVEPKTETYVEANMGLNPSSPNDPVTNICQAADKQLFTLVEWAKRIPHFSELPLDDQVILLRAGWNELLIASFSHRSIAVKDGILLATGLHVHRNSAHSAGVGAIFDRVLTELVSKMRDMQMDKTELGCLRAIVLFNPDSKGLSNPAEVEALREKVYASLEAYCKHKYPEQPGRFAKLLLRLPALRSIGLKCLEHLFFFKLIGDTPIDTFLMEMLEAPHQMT
In short: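 Beta-lactamase reporter assay, agonist format. Engineered HEK 293T line, charcoal-stripped FBS at 2%, overnight (16 hr) exposure, fluorescence at 460 and 530 nm after 405 nm excitation.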

[2] = qHTS assay to identify small molecule antagonists of the retinoid acid receptor (RAR) signaling pathway - cell viability counter screen (AID 1159551); settings: C3RL4 cells viability, ATP luminescence (CellTiter-Glo), 6 h; series mostly up to 92.4 µM; note: nearly all actives have a fitted effect of over 35% in size; note: potency is the fitted concentration of half-maximal effect
In short: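 Cells (C3RL4) are plated, incubated overnight, dosed with compound in DMSO, then given retinol at 1 uM final. After 6 h at 37 C, CellTiter-Glo is added and luminescence read following 30 min at room temperature.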

[3] = qHTS assay to identify small molecule antagonists of the retinoic acid receptor (RAR) signaling pathway (AID 1159552; note: nearly all actives have a fitted effect of over 50% in size; note: potency is the fitted concentration of half-maximal effect); settings: C3RL4 RARE luciferase reporter, retinol-stimulated, 6 h; series mostly up to 92.4 µM
In short: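 Readout: luciferase luminescence, 30 min post-reagent at RT. Setup: C3RL4 RARE reporter cells, compounds plus retinol 1 uM final, 6 hr incubation at 37 C and 5% CO2.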

[4] = qHTS assay to identify small molecule agonists of the retinoic acid receptor (RAR) signaling pathway (AID 1159553); settings: C3RL4 RARE luciferase reporter, agonist, 6 h; series mostly up to 73.3 µM; note: potency is the fitted concentration of half-maximal effect
In short: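 Seed C3RL4 reporter cells at 1,000 per well and incubate overnight at 37 C. Add compounds in DMSO, incubate 6 hr. Add luciferase reagent, wait 30 min at room temperature, read luminescence.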

[5] = qHTS assay to identify small molecule agonists of the RXR signaling pathway - cell viability counter screen (AID 1159529); settings: RXR-alpha-bla HEK293T viability, CellTiter-Glo, 16 h; series mostly up to 76.8 µM; note: nearly all actives have a fitted effect of over 50% in size; note: potency is the fitted concentration of half-maximal effect
In short: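 Same-well viability check after the LiveBLAzer FRET read: CellTiter-Glo added, luminescence measured after 30 min at room temperature. Reporter HEK 293T cells had been treated with compounds for 16 hr following a 5 hr preincubation.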

[6] = qHTS assay to identify small molecule antagonists of the estrogen related receptor (ERR) signaling pathway - cell viability counter screen (AID 1224818); settings: ERR reporter cell line viability counter screen; series mostly up to 92.2 µM
In short: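 ERR cells, 2,000/well; 6 h settle at 37 C/5% CO2; compound pin transfer (DMSO); 17.5 h at 37 C; CellTiter-Fluor, 30 min, fluorescence read.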

[7] = qHTS assay to identify small molecule antagonists of the estrogen related receptor (ERR) signaling pathway (AID 1224819; note: nearly all actives have a fitted effect of over 50% in size); settings: ERR reporter cell line, luciferase inhibition; series mostly up to 46.1 µM
In short: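 qHTS in ERR cells, 2,000/well, 1536 format. Cpd (DMSO) added after 6 h settle, 18 h 37 C. One-Glo luminescence, 30 min RT.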

[8] = qHTS assay to identify small molecule agonists of the estrogen related receptor (ERR) signaling pathway (AID 1224820); settings: ERR reporter cell line, luciferase agonist mode; series mostly up to 46.1 µM
In short: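 After 6 h plating (2,000 cells/well) and 18 h compound treatment at 37 C, ERR cells were lysed with One-Glo and luminescence read after 30 min at room temperature.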

[9] = system: estrogen-related receptor alpha (ERRalpha) with PGC-1alpha coactivator, human; assay: qHTS assay to identify small molecule antagonists of the estrogen related receptor signaling pathway with the pleiotropic PPARgamma coactivator (PGC) (AID 1224821; calls by dose curve;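 note: lower luminescence signal means antagonism of PGC/ERR signalling; nearly all actives have a fitted effect of over 50% in size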); settings: ERR/PGC reporter cell line, luciferase, antagonist mode; series mostly up to 92.2 µM
In short: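 Luminescence from One-Glo luciferase reagent (30 min, room temperature) measured after 18 h compound treatment at 37 °C. Cells carry the PGC/ERR reporter and were seeded 6 h prior to dosing.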

[10] = qHTS assay to identify small molecule antagonists of the estrogen related receptor signaling pathway with the pleiotropic PPARgamma coactivator (PGC) cell viability counter screen (AID 1224822;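 note: viability read after 17.5 h compound exposure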); settings: ERR/PGC reporter cell line viability counter screen; series mostly up to 92.2 µM
In short: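 Multiplexed viability counter screen run in PGC/ERR cells treated with compounds for 17.5 h at 37 C; live-cell protease signal measured by CellTiter-Fluor fluorescence.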

## CC1(C)[C@H](C=C(Cl)Cl)[C@@H]1C(=O)O[C@@H](C#N)c1cccc(Oc2ccccc2)c1
[1]
  Potency: inactive
[2]
  Potency: inactive
[3]
  Potency: inactive
[4]
  Potency: inactive

## CC(=O)[C@H]1CC[C@H]2[C@@H]3CC[C@H]4C[C@](C)(O)CC[C@]4(C)[C@H]3CC[C@]12C
[1]
  Potency: inactive
[5]
  Potency: inactive
[2]
  Potency: inactive
[6]
  outcome: inactive
[7]
  outcome: inactive
[8]
  outcome: inactive
[9]
  Potency: inactive
[10]
  Potency: inactive

## O=Cc1ccc(Cl)cc1Cl
[1]
  Potency: inactive
[5]
  Potency: inactive
[2]
  Potency: inactive
[3]
  Potency: inactive
[4]
  Potency: inactive

## COC(=O)C(Cl)C(=O)OC
[1]
  Potency: inactive
[5]
  Potency: inactive
[2]
  Potency: inactive
[3]
  Potency: inactive
[4]
  Potency: inactive

## CC(c1ccc(O)cc1)(c1ccc(O)cc1)c1ccc(O)cc1
[1]
  Potency: inactive
[2]
  Potency: inactive
[3]
  Potency: 61.1 µM (active)
[4]
  Potency: inactive

## c1ccc(C2CC2)c(OCC2=NCCN2)c1
[1]
  Potency: inactive
[5]
  Potency: inactive
[2]
  Potency: inactive
[3]
  Potency: inactive
[4]
  Potency: inactive
[6]
  outcome: inactive
[7]
  outcome: inactive
[8]
  outcome: inactive
[9]
  Potency: inactive
[10]
  Potency: inactive

## C=CC(=O)OCC(C)O (stereo not given)
[1]
  Potency: inactive
[5]
  Potency: inactive
[3]
  Potency: inactive
[4]
  Potency: inactive

## O=C(CBr)OCc1ccccc1
[1]
  Potency: inactive
[5]
  Potency: inactive
[2]
  Potency: inactive
[3]
  Potency: inactive
[4]
  Potency: inactive

## C[N+](C)(C)CCCl
[1]
  Potency: inactive
[5]
  Potency: inactive
[2]
  Potency: inactive
[3]
  Potency: inactive
[4]
  Potency: inactive

## Cl/C=C\Cl
[1]
  Potency: inactive
[5]
  Potency: inactive
[3]
  Potency: inactive
[4]
  Potency: inactive

## CCOP(=O)(OCC)SCCSCC
[1]
  Potency: inactive
[5]
  Potency: inactive
[2]
  Potency: inactive
[3]
  Potency: inactive
[4]
  Potency: inactive

## COP(=S)(OC)Oc1cc(Cl)c(I)cc1Cl
[1]
  Potency: inactive
[5]
  Potency: inactive
[2]
  Potency: inactive
[3]
  Potency: inactive
[4]
  Potency: inactive

## CCC(Cl)CCl (stereo not given)
[1]
  Potency: inactive
[5]
  Potency: inactive
[2]
  Potency: inactive
[3]
  Potency: inactive
[4]
  Potency: inactive

## C=CC(=O)NCNC(=O)C=C
[1]
  Potency: 4.35 µM (active)
[2]
  Potency: inactive
[4]
  Potency: inactive
[6]
  outcome: inactive
[7]
  outcome: inactive
[9]
  Potency: inactive
[10]
  Potency: inactive

## COC(=O)C(Br)CBr (stereo not given)
[1]
  Potency: inactive
[5]
  Potency: inactive
[2]
  Potency: inactive
[3]
  Potency: inactive
[4]
  Potency: inactive

## O=C(CCl)c1ccc(Cl)cc1Cl
[5]
  Potency: inactive and 13.4 µM (active)
[2]
  Potency: inactive
[3]
  Potency: 1.88 µM (active)

## CCCCc1c(C)nc(NCC)nc1OS(=O)(=O)N(C)C
[5]
  Potency: inactive
[2]
  Potency: inactive
[3]
  Potency: inactive
[4]
  Potency: inactive

## [CH3][Sn]([CH3])([Cl])[Cl]
[5]
  Potency: inactive
[2]
  Potency: inactive
[3]
  Potency: 55.4 µM (active) and 48.6 µM (active)

## CC(C)(CCl)C(=O)Cl
[5]
  Potency: inactive
[2]
  Potency: inactive
[3]
  Potency: inactive

## O=C(O)COc1ccc(Cl)cc1
[5]
  Potency: inactive
[2]
  Potency: inactive
[3]
  Potency: inactive
[4]
  Potency: inactive

## C=CCOC(C)=O
[5]
  Potency: inactive
[2]
  Potency: inactive
[3]
  Potency: inactive
[4]
  Potency: 75.9 µM (active)

## O=NN1CCCCCC1
[5]
  Potency: inactive
[2]
  Potency: inactive
[3]
  Potency: inactive
[4]
  Potency: inactive

## C(=NC1CCCCC1)=NC1CCCCC1
[5]
  Potency: inactive
[2]
  Potency: inactive
[3]
  Potency: inactive
[4]
  Potency: inactive

## CC(=O)c1cc2c(cc1C)C(C)(C)C(C)CC2(C)C (stereo not given)
[5]
  Potency: 43.6 µM (active)

## CC(C)(C)c1cc([N+](=O)[O-])cc([N+](=O)[O-])c1O
[5]
  Potency: inactive
[2]
  Potency: inactive

## Nc1ccc(N=Nc2ccc(-c3ccc(N=Nc4c(S(=O)(=O)O)cc5cc(S(=O)(=O)O)c(N=Nc6ccccc6)c(O)c5c4N)cc3)cc2)c(N)c1
[5]
  Potency: inactive
[2]
  Potency: 15.7 µM (active)
[3]
  Potency: inactive

## O=C(N[C@H](c1ccccc1)[C@@H]1CN2CCC1CC2)c1c(Cl)ccc(C(F)(F)F)c1Cl
[5]
  Potency: inactive
[2]
  Potency: inactive

## C/C(=C\c1ccccc1)[N+](=O)[O-]
[5]
  Potency: inactive
[2]
  Potency: inactive
[3]
  Potency: 30.6 µM (active)

## O=C(NC(=O)c1c(F)cccc1F)Nc1ccc(OC(F)(F)C(F)OC(F)(F)F)c(Cl)c1 (stereo not given)
[5]
  Potency: inactive
[2]
  Potency: inactive

## C=CC[C@]1(O)CC[C@H]2[C@@H]3CCC4=CC(=O)CCC4=C3C=C[C@@]21C
[5]
  Potency: 23.9 µM (active)
[2]
  Potency: 33.5 µM (active)
